In the library only some 9.5% were active in any assay of this set; here they are far more common.
NS1 inh – inhibitors of influenza NS1 protein function. Potency, µM (top dose mostly 46.1 µM), for the others: at the highest dose activity, positive = more growth. 0.4% of 270,000 active; also: actives are rising curves; nearly all actives have a fitted effect of over 50% in size
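S. cerevisiae expressing influenza A NS1, grown in glucose, washed, then diluted 1:100 into pH 6.0 -URA galactose medium with 23 nl compound. Growth recovery read as OD600; NS1-free strain serves as control.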
Pf growth 96h – inhibits malaria parasite growth, 96 h; P. falciparum luciferase reporter growth, 96 h; Potency, µM (titrated, usually from 28.7 µM), inactives show top-dose activity change, negative = inhibition, usual class: inhibitors; 6.9% of 320,000 active; active = well fitted inhibition curve with a large enough effect; inconclusive = small, poorly fitted or top-dose-only effect, or another doubt; inactive = no such curve, though single readings can be large or run the other way; also: % is scaled to controls: 0 for no effect and ±100 for the full control effect
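Parasite growth measured via integrated firefly luciferase reporter in P. falciparum. Infected erythrocytes at 2% hematocrit, 0.05% parasitemia final were treated 96 hours at 37 C under 5% CO2, and luminescence was read.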
RE007 growth inh – less growth of the S. pombe RE007 Vpr strain. S. pombe RE007 Vpr strain, BacTiter-Glo ATP luminescence, 24 h. Potency, µM (series often up to 92.2 µM), without a hit: at the highest dose activity change, negative = less growth, actives largely listed as inhibitors. 0.21% of 360,000 active. AID 651644; active = well fitted falling curve with a large enough effect; inconclusive = small, poorly fitted or top-dose-only effect; inactive = no such curve, though single readings can be large or run the other way; also: % is scaled to controls: 0 for no effect and ±100 for the full control effect; nearly all actives have a fitted effect of over 50% in size
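Fission yeast strain RE007, carrying one chromosomally integrated HIV-1 vpr copy, was seeded at OD 0.01 in PMG+AL medium with 23 nL pinned compound. After 24 h at 30 °C and 99% humidity, viability was read by BacTiter-Glo luminescence.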
SARS PLpro yeast – inhibitors of SARS-CoV papain-like protease in yeast. 0.19% of 330,000 active. S. cerevisiae expressing SARS-CoV PLpro, growth rescue. Potency, µM (titrated, usually from 32.9 µM), for the others: at the top dose activity, positive = growth rescue, usual class: activators; also: 0% is about no effect; nearly all actives have a fitted effect of over 55% in size
Pf growth 48h – inhibits P. falciparum growth in the first generation, 48 h. P. falciparum luciferase growth in erythrocytes, 48 h. Potency, µM (titrated, usually from 28.7 µM), for inactives: at the highest dose activity change, negative = inhibition, most hits filed as inhibitors. 5.9% of 310,000 active. AID 504832; active = well fitted inhibition curve with a large enough effect; inconclusive = small, poorly fitted or top-dose-only effect, or another doubt; inactive = no such curve, though single readings can be large or run the other way; also: % is scaled to controls: 0 for no effect and ±100 for the full control effect
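Firefly luciferase activity from engineered P. falciparum reports growth; inhibitors lower the luminescent signal. Cultures contained 2% hematocrit erythrocytes at 0.1% final parasitemia.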
Active calls of the source: *; ? = inconclusive; · = no result shown; [ ] = dose if it differs, or a comment. Unless noted, calls follow the shape of the full dose curve. Potency is read from the fitted curve at half-maximal effect.

SMILES | NS1 inh | Pf growth 96h | RE007 growth inh | SARS PLpro yeast | Pf growth 48h
CCOc1ccc(OCC(=O)OCC(=O)N2CCN(S(=O)(=O)c3ccc(C)cc3C)CC2)cc1 | · | · | -1% | · | ·
CC(C)Cc1nc2ccccc2n1CCc1ccccc1 | -19% | 6.6µM* | -20% | -15% | 9.3µM*
C#CCOCCOCCOCCNc1nc(N2CCN(C(=O)CCCCCCCCCCNC(=O)[C@H](CCCCN)n3cc(CCCC(=O)O)nn3)CC2)nc(N2CCN(C(=O)CCCCCCCCCCNC(=O)[C@H](CCCN=C(N)N)n3cc(C[C@@H](C)CC)nn3)CC2)n1 | · | 13µM* | 6% | -4% | 10µM*
O=C(OCc1cn([C@H]2C[C@H](c3ccc(Cl)cc3)N(CC3CCCCC3)C[C@@H]2O)nn1)c1ccccc1 | · | · | 1% | · | ·
O=C(Nc1ccn(Cc2c(F)c(F)c(F)c(F)c2F)n1)c1cccc(Cn2cc([N+](=O)[O-])cn2)c1 | -5% | ? | -9% | 10% | ·
O=S(=O)(Nc1ccccn1)c1ccc(C2CCCCC2)cc1 | -8%[9.22 µM] | 9.3µM* | 5% | -3% | -6%
COc1cccc(/C=C2\SC(=O)N(CCC(=O)NC3CCS(=O)(=O)C3)C2=O)c1 (stereo not drawn) | -13% | 9.3µM* | -2% | -1% | -3%
O=C(c1ccc(S(=O)(=O)Cc2ccccc2Cl)c([N+](=O)[O-])c1)N1CCN(c2ccccn2)CC1 | · | 13µM* | -9% | -1% | ?
CC1CN(S(=O)(=O)c2cccc(C(=O)Nc3ccc(S(=O)(=O)NC4=NCCCCC4)cc3)c2)CC(C)O1 (stereo not drawn) | · | ? | -19% | · | 13µM*
CCOCCCNCc1cccc(OCc2ccc(F)cc2)c1 | -10% | 12µM* | 4% | 1% | ?
CCCc1cc(=O)oc2c(C)c(OCC(=O)NC3CCN(Cc4ccccc4)CC3)ccc12 | -8% | 13µM* | -8% | 4% | ?
Cc1cc(Nc2ccc(C)c(C)c2)n2nc(C)nc2n1 | ? | ? | 16% | -2% | 0.74µM*
O=C(COC(=O)c1ccc[n+]([O-])c1)Nc1ccc(Cl)cc1[N+](=O)[O-] | · | -15% | 6% | 0% | ?
O=C(CN1CCN(C(=O)C2CC2)CC1)Nc1ccc(Cl)cc1F | · | 0% | -5% | 9% | ?
N#Cc1ccc(N)cc1OCCCN1CCCCC1 | · | · | -4% | · | ·
CCc1sc(C(=O)Nc2cc(Cl)ccc2N2CCCCC2)cc1C | 3% | 15µM* | 3% | -2% | ·
COc1ccccc1CCC(=O)Nc1cc(S(=O)(=O)N2CCCCC2)ccc1N1CCN(C)CC1 | · | ? | 17% | 5% | 12µM*
COc1ccc(S(=O)(=O)N2c3ccccc3OCC2C(C)(C)C)cc1 (stereo not drawn) | · | 15µM* | -9% | -13% | 12µM*
Cc1nn(C)cc1C1C2=C(CC(C)(C)CC2=O)N(c2ccccc2)C2=C1C(=O)CC(C)(C)C2 | 5% | 3.7µM* | -11% | 12% | ·
COc1ccc(-c2nn(C)c(=O)c3ccccc23)cc1NC(=O)Cn1nc(C)c2ccccc2c1=O | -6% | 8% | 10% | -4% | 10µM*
Cc1ccc(C)c(OCC(=O)N2CCN(c3ncccn3)CC2)c1 | · | ? | 19% | 2% | ?
CC(C)(C)N(Cc1ccccc1)C(=O)CN1C(=O)NC2(CCCCCC2)C1=O | · | ? | -5% | 3% | ?
COc1ccccc1-c1cnc(C(O)c2cccc(CN3CCCCC3)c2)[nH]1 (stereo not drawn) | · | · | -12% | · | ·
Cn1cccc1/C=N/NC(=O)c1cccs1 | -14% | 40% | -19% | -7% | 80%
O=C(O)Cc1csc(Nc2cccc(Cl)c2)n1 | 0% | 13µM* | · | -58% | 37%
SMILES | NS1 inh | Pf growth 96h | RE007 growth inh | SARS PLpro yeast | Pf growth 48h
Cc1cccc(CN2CCC(Oc3ccc(C(=O)N4CCCCC4)cc3)CC2)c1 | 6% | 9.3µM* | -5% | 23% | ?
COc1cc(OC)c(NC(=O)c2ccc3c(SCC(=O)O)c4c(nc3c2)CCCC4)cc1Cl | · | 226% | 0% | 0% | 5.2µM*
CC(=O)c1cccc(NC(=O)C2Cc3c(-c4ccc5c(c4)OCO5)ccnc3O2)c1 (stereo not drawn) | · | · | -19% | · | ·
O=C(NCC(=O)N(CCc1ccccc1)C(C(=O)NC1CCCC1)c1cccnc1)c1ccco1 (stereo not drawn) | -12% | 3% | -2% | 14% | 15µM*
O=C(O)c1c2c(c(O)c3c1CN(C1CCCCC1)CO3)OCN(C1CCCCC1)C2 | 14% | · | · | · | ·
CCN1/C(=C/C=C/c2sc3ccccc3[n+]2CC)Sc2ccccc21 | · | 0.15µM* | ? | · | 0.33µM*
O=C(O)c1cccc(-n2c(O)c(C=C3N=c4ccccc4=N3)sc2=S)c1 | 9% | ? | -9% | 0% | 12µM*
CCOC(=O)c1cc(-c2ccccc2)sc1NC(=O)c1cc(OC)c(OC)c(OC)c1 | 21% | ? | -5% | 19% | 20%
Cc1c(C(=O)N2CCN(c3ccccn3)CC2)sc2ncnc(N3CCN(c4ccccc4)CC3)c12 | -23% | · | -4% | · | ·
O=C(Nc1nncs1)c1cccc(S(=O)(=O)N2CCc3ccccc32)c1 | -2% | 18% | -12% | 0% | 10%
COc1ccccc1Nc1cc(C)nc(Nc2ccccc2OC)n1 | · | 10µM* | -3% | -2% | ?
Clc1ccc(-n2c(SC/C=C/c3ccccc3)nnc2-c2cccnc2)cc1 | 2% | · | 15% | -13% | 12µM*
CCN1C(=NCC(C)C)N[C@@H](c2cccc(C(F)(F)F)c2)C(C(=O)OC)=C1C | 1% | 0.93µM* | -16% | -1% | 13µM*
CCOc1ccccc1NC(=O)C1CCN(S(C)(=O)=O)CC1 | 21% | 30% | -5% | · | -125%
O=[N+]([O-])c1cc([N+](=O)[O-])c(Oc2cccc(Cl)c2Cl)cc1NN1CCCCC1 | 3% | ? | 9% | 3% | -10%
FC(F)(F)c1ccccc1/C=N/n1c(COc2ccccc2)n[nH]c1=S | 3% | 17% | 5% | -6% | -1%
CCN(CC)CC(C)CNC(=O)CN1C(=O)CSc2ccc(S(=O)(=O)N3CCOCC3)cc21 (stereo not drawn) | 1% | 13µM* | 0% | 8% | -8%
Cc1ccc(S(=O)(=O)Nc2c(C)n(C)n(-c3ccccc3)c2=O)cc1C(=O)OC(C)C(=O)N(C)c1ccccc1 (stereo not drawn) | · | 15µM* | -6% | 4% | -22%
COc1cc(-c2nnc(SCC3(c4ccc(Br)cc4)OCCO3)o2)cc(OC)c1OC | 5% | 13µM* | -4% | -3% | 10µM*
CCCC(=O)N(Cc1cc(=O)[nH]c2ccccc12)c1ccccc1OC | 7% | 12µM* | 0% | -2% | 7.4µM*
CCOC(=O)c1c(NC(=O)COC(=O)Cc2n[nH]c(=O)c3ccccc23)sc(C(=O)NC)c1C | · | · | 27% | -1% | ·
N#Cc1c(N2CCN(C(=O)c3ccco3)CC2)nc(-c2ccccc2)c2c1CCCC2 | 16% | 16%[5.75 µM] | 3% | -25% | ?
